Test results from PubChem BioAssay.
Values joined by “and” are separate entries in the source; they are usually repeats but may differ in a detail not shown here. Equal entries are not always repeated. Records with an inconclusive call do not appear. Active and inactive are the calls of the source.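 How the source made its calls, unless noted: active means compounds whose cell count with miR-34 switched on is under 0.7 times the count with it off; inactive means the rest.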

Assay: SU-DIPG-XXV glioma cell viability, MIPE5.0 library, qHTS (AID 1347068; cut-off not given, nearly all actives have IC50 up to about 30 µM;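 on IC50: cells exposed to compound for 48 hours before viability readout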)
Details: not given

Structure (SMILES)	IC50	outcome
CC[C@]1(O)CC2CN(CCc3c([nH]c4ccccc34)[C@@](C(=O)OC)(c3cc4c(cc3OC)N(C)[C@H]3[C@@](O)(C(=O)OC)[C@H](OC(C)=O)[C@]5(CC)C=CCN6CC[C@]43[C@@H]65)C2)C1 (stereo partly drawn)	3.32 µM (active)	
C[C@]12CCC3c4ccc(O)cc4CCC3C1CCC2=O (stereo partly drawn)		inactive
OC[C@@H](O)[C@@H](O)[C@H](O)[C@@H](O)CO		inactive
COC(=O)/C=C/C(=O)OC		inactive
O=c1ccn([C@@H]2O[C@H](CO)[C@@H](O)[C@H]2O)c(=O)[nH]1		inactive
N#C[C@@H]1C[C@@H]2C[C@@H]2N1C(=O)[C@@H](N)C12CC3CC(CC(O)(C3)C1)C2		inactive
Cc1coc2c1C(=O)C(=O)c1c-2ccc2c1CCCC2(C)C		inactive
COC1=C(OC)C(=O)C(C/C=C(\C)CC/C=C(\C)CC/C=C(\C)CC/C=C(/C)CC/C=C(\C)CC/C=C(\C)CC/C=C(\C)CC/C=C(\C)CC/C=C(\C)CCC=C(C)C)=C(C)C1=O		inactive
C[C@H]1COC2=C1C(=O)C(=O)c1c2ccc2c1CCCC2(C)C		inactive
CCCCS(=N)(=O)CCC(N)C(=O)O (stereo not drawn)		inactive
Oc1cc2c(cc1O)C1c3ccc(O)c(O)c3OCC1(O)C2 (stereo not drawn)		inactive
COc1ccc2nc3cc(Cl)ccc3c(Nc3cc(CN4CCCC4)c(O)c(CN4CCCC4)c3)c2n1	10.5 µM (active)	
CC(C)C(C)/C=C/C(C)C1CCC2C3=CC=C4CC(O)CCC4(C)C3CCC21C (stereo not drawn)		inactive
CC(C)(CO)[C@@H](O)C(=O)NCCC(=O)O		inactive
CN1C(C(=O)Nc2ccccn2)=C(O)c2sc(Cl)cc2S1(=O)=O		inactive
CC(=O)NC(CS)C(=O)O (stereo not drawn)		inactive
CC(NCCc1ccc(O)cc1)C(O)c1ccc(O)cc1 (stereo not drawn)		inactive
CN[C@@H]1[C@H](O[C@H]2[C@H](O[C@@H]3[C@@H](O)[C@H](O)[C@@H](N=C(N)N)[C@H](O)[C@H]3N=C(N)N)O[C@@H](C)[C@]2(O)C=O)O[C@@H](CO)[C@H](O)[C@H]1O		inactive
Nc1nc(F)nc2c1ncn2[C@@H]1O[C@H](COP(=O)(O)O)[C@@H](O)[C@@H]1O		inactive
N[C@@H](CC(=O)N1CCn2c(nnc2C(F)(F)F)C1)Cc1cc(F)c(F)cc1F		inactive

Assay: sensitizers of A549 cells to miR-34 induction, primary screen, imaging, A549 dox-inducible miR-34, nuclei and caspase counts (AID 1347080)
Details: A549 miR-34 inducible, Hoechst nuclei count, 48 h; hits give low values; cell number ratio, induced over uninduced

Structure (SMILES)	fold change
CC[C@]1(O)CC2CN(CCc3c([nH]c4ccccc34)[C@@](C(=O)OC)(c3cc4c(cc3OC)N(C)[C@H]3[C@@](O)(C(=O)OC)[C@H](OC(C)=O)[C@]5(CC)C=CCN6CC[C@]43[C@@H]65)C2)C1 (stereo partly drawn)	1.13 (inactive) and 1.04 (inactive)
C[C@]12CCC3c4ccc(O)cc4CCC3C1CCC2=O (stereo partly drawn)	1.01 (inactive)
OC[C@@H](O)[C@@H](O)[C@H](O)[C@@H](O)CO	0.939 (inactive)
COC(=O)/C=C/C(=O)OC	0.976 (inactive)
C=CC[C@@H]1/C=C(\C)C[C@H](C)C[C@H](OC)[C@H]2O[C@@](O)(C(=O)C(=O)N3CCCC[C@H]3C(=O)O[C@H](/C(C)=C/[C@@H]3CC[C@@H](O)[C@H](OC)C3)[C@H](C)[C@@H](O)CC1=O)[C@H](C)C[C@@H]2OC	1.03 (inactive) and 0.874 (inactive)
CC(=O)OCC(=O)[C@@]1(O)CCC2C3CCC4=CC(=O)C=C[C@]4(C)[C@@]3(Cl)[C@@H](Cl)C[C@@]21C (stereo partly drawn)	0.864 (inactive)
N#C[C@@H]1C[C@@H]2C[C@@H]2N1C(=O)[C@@H](N)C12CC3CC(CC(O)(C3)C1)C2	0.886 (inactive)
Cc1coc2c1C(=O)C(=O)c1c-2ccc2c1CCCC2(C)C	1.17 (inactive) and 1.16 (inactive) and 1.64 (inactive)
O=C1c2c(O)cccc2[C@@H](O[C@@H]2O[C@H](CO)[C@H](O)[C@@H](O)[C@H]2O)c2cc(CO)cc(O)c21	0.925 (inactive)
OC(c1cc(C(F)(F)F)nc2c(C(F)(F)F)cccc12)C1CCCCN1 (stereo not drawn)	0.709 (inactive) and 0.928 (inactive)
CCCCS(=N)(=O)CCC(N)C(=O)O (stereo not drawn)	0.991 (inactive)
Nc1nc(N)c2nc(CNc3ccc(C(=O)NC(CCC(=O)O)C(=O)O)cc3)cnc2n1 (stereo not drawn)	1.22 (inactive)
N#CC(c1ccc(Cl)cc1)c1c(Cl)cc(-n2ncc(=O)[nH]c2=O)cc1Cl (stereo not drawn)	0.879 (inactive) and 0.842 (inactive)
Cc1cc(=O)c(C(=O)N[C@@H](C(=O)N[C@@H]2C(=O)N3C(C(=O)O)=C(CSc4nnnn4C)CSC23)c2ccc(O)cc2)c[nH]1 (stereo partly drawn)	0.93 (inactive)
COc1ccc2nc3cc(Cl)ccc3c(Nc3cc(CN4CCCC4)c(O)c(CN4CCCC4)c3)c2n1	1.01 (inactive)
CC1=C(C(=O)O)N2C(=O)[C@@H](NC(=O)C(N)c3ccccc3)[C@H]2SC1 (stereo partly drawn)	1.03 (inactive) and 0.832 (inactive)
CC1CC2C3CCC4=CC(=O)C=C[C@]4(C)[C@@]3(F)[C@@H](O)C[C@]2(C)[C@@]1(O)C(=O)CO (stereo partly drawn)	0.94 (inactive)
CC(C)(CO)[C@@H](O)C(=O)NCCC(=O)O	0.92 (inactive) and 0.869 (inactive) and 0.91 (inactive)
CN1C(C(=O)Nc2ccccn2)=C(O)c2sc(Cl)cc2S1(=O)=O	0.905 (inactive) and 0.871 (inactive)
CC(NCCc1ccc(O)cc1)C(O)c1ccc(O)cc1 (stereo not drawn)	0.955 (inactive)
Cc1cc2nc3c(=O)[nH]c(=O)nc-3n(C[C@@H](O)[C@@H](O)[C@@H](O)COP(=O)(O)O)c2cc1C	0.895 (inactive)
CN[C@@H]1[C@H](O[C@H]2[C@H](O[C@@H]3[C@@H](O)[C@H](O)[C@@H](N=C(N)N)[C@H](O)[C@H]3N=C(N)N)O[C@@H](C)[C@]2(O)C=O)O[C@@H](CO)[C@H](O)[C@H]1O	0.935 (inactive) and 0.903 (inactive)
CN(C)CC[C@H](c1ccc(Cl)cc1)c1ccccn1	0.84 (inactive)
COc1ccc(C2Sc3ccccc3N(CCN(C)C)C(=O)C2OC(C)=O)cc1 (stereo not drawn)	0.937 (inactive) and 0.887 (inactive)
Cc1c(-c2cnccn2)ssc1=S	0.88 (inactive)
Nc1nc(F)nc2c1ncn2[C@@H]1O[C@H](COP(=O)(O)O)[C@@H](O)[C@@H]1O	1.07 (inactive)
Cc1cc2nc3c(=O)[nH]c(=O)nc-3n(CC(O)C(O)C(O)CO)c2cc1C (stereo not drawn)	0.948 (inactive)
NC(=O)c1ncn(C2O[C@H](CO)[C@@H](O)[C@H]2O)c1N (stereo partly drawn)	0.937 (inactive)
